Screens deposited in PubChem BioAssay by The Scripps Research Institute Molecular Screening Center.
TEAD-YAP inh = TEAD-YAP interaction inhibition, primary screen, TEAD-YAP interaction inhibitor project, luminescence, HEK-TIYL cells. TEAD-Gal4/YAP UAS-luciferase luminescence. inhibition, % at 9.12 µM. 640,000 tested, 1.4% active; in the data active means inhibition above about 32%;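 further: 0% = median of test compound wells and 100% = reference inhibitor wells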
GPR151 activ = activators of human GPR151, primary screen, cell-based, PathHunter beta-arrestin, luminescence; PathHunter beta-arrestin GPR151 cells; activation, % at 11.2 µM; 650,000 tested, 1% active; in the data active means activation above about 4.9%;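 further: 0% = median of compound wells and 100% = cells with positive control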
MITF primary = MITF inhibitors, primary screen, biochemical, AlphaScreen, human. inhibition, % at 2.6 µM. Microphthalmia-associated transcription factor (Homo sapiens), O75030. 650,000 tested, 0.91% active. AID 1259374, 2018. AlphaScreen MITF homodimerization, bead proximity signal; in the data active means inhibition above about 50%;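 further: 0% = vehicle wells with protein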
FBW7 act = FBW7 E3 ligase activators, primary screen, biochemical, AlphaScreen, human | F-box/WD repeat-containing protein 7 (Homo sapiens), Q969H0 | AlphaScreen FBW7–phospho-cyclin E peptide binding, activator screen | normalized activity (activation), % at 26.1 µM | 650,000 tested, 0.13% active | AID 1259310, 2017; in the data active means normalized activity above about 1.9%;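 further: purified mutant Fbw7 with reduced substrate affinity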
GPR151 conf act = GPR151 activators, triplicate retest, confirmation, cell-based, PathHunter beta-arrestin, luminescence; shares compounds with GPR151 activ; GPR151 PathHunter beta-arrestin cells, 90 min; % of EA-reagent control over plate median; activation, % at 11.2 µM; 6,700 tested, under 10 active; AID 1508609, 2020;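 active means mean percent activation across replicates above the confirmation screen cutoff of 4.91%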
GPR119 counter = GPR119 activators in beta-arrestin cells, counter-screen for GPR151 activator project, cell-based, PathHunter beta-arrestin, luminescence, triplicate | shares compounds with GPR151 activ | 90 min; 0 = compound-well median, 100 = enzyme-acceptor control | activation, % at 11.2 µM | 6,700 tested, 0.3% active;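 active means mean percent activation in the counterscreen above 29.09%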;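 further: counterscreen on off-target GPR119 to flag nonselective hits from the GPR151 activator screen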
Target sequence (Q8TDV5 whole entry, looked up): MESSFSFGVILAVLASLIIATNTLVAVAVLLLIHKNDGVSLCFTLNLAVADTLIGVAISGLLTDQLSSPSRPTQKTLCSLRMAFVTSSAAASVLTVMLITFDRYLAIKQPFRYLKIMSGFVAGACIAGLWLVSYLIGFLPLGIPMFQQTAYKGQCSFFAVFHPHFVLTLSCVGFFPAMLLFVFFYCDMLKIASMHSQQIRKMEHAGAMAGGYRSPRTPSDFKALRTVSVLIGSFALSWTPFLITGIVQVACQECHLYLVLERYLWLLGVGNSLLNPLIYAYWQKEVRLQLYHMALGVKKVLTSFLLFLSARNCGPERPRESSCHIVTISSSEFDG
An asterisk follows results filed as active; x = not tested or not shown; ! = a repeat was not active. An excerpt weighted towards active compounds, which were near 3.5% of everything screened.

SMILES	TEAD-YAP inh	GPR151 activ	MITF primary	FBW7 act	GPR151 conf act	GPR119 counter
Cn1cnnc1SCc1ccccc1Cl	12	1	0	0	x	x
O=C(c1ccco1)N1CCN(c2nccn3c(-c4cccc(Cl)c4)cnc23)CC1	-1	6.9*	18	0	1	21
O=C1CCCN1CCCNc1nc(NCCCN2CCCC2=O)c2ncn(-c3ccccc3)c2n1	-2	-1	-8	0	x	x
O=C(c1cccc2ccccc12)N1CCN2C(=O)[C@@H]3CSCN3C(=O)[C@H]2C1	4	0	19	0	x	x
CCCOC(=O)CN1C(=O)c2ccc(Br)cc2C1=O	-3	8.7*	-1	0	0	14
CCOc1ccc(NC(=O)c2sc3ncn(CC(=O)N4CC(C)CC(C)C4)c(=O)c3c2C)cc1 (stereo not given)	20	6.3*	2	0	-1	0
Cc1ccc(C)c(Oc2coc3cc(OCc4ccc(Br)cc4)ccc3c2=O)c1	-2	-2	10	1	x	x
O=C(NCc1ccc(Cl)cc1Cl)c1ccccn1	2	7.8*	2	0	0	3
CCc1cccc(CC)c1NC(=O)CN1C(=O)NC2(CCCCC2C)C1=O (stereo not given)	0	6.2*	-5	0	1	0
COC(=O)CN1C(=O)S/C(=C/c2ccc(OCC(=O)O)c(Br)c2)C1=O	1	6.9*	10	0	0	-12
Cc1noc(C)c1CN1C(=O)NC2(CCCc3ccccc32)C1=O (stereo not given)	8	2	-2	0	x	x
CC(C)(C)c1nnc(Nc2cc(Cl)ccc2Cl)[nH]c1=O	-6	5.7*	1	0	1	5
CC(C)c1ccc(NC(=O)c2cc(S(=O)(=O)N3CCc4ccccc43)ccc2F)cc1	-11	7.4*	0	0	-1	-11
O=C(CSc1nnnn1C1CCCCC1)N1CCCCC1	-47	5.0*	-20	0	-1	-7
Cc1nnc(SCc2ccc(F)cc2)[nH]c1=O	-4	11*	-4	0	-1	5
CC12CC3CC(C1)CC(C(=O)Nc1nn[nH]n1)(C3)C2	8	-1	-1	0	x	x
O=C(Cn1cc(/C=N/N2C(=O)c3ccccc3C2=O)c2ccccc21)Nc1ccc(F)cc1	9	5.6*	3	0	0	7
COc1ccc(/C=C2/SC(=Nc3ccc(O)cc3)NC2=O)cc1	3	5.0*	4	0	1	6
CC1=C(C(=O)OCCOc2ccccc2)C(c2cccc(O)c2)C2=C(CC(c3ccccc3)CC2=O)N1 (stereo not given)	6	14*	8	2	0	8
Cc1cc(N/N=C/c2cccc([N+](=O)[O-])c2)nc(-c2ccccc2)n1	-1	5.0*	-8	0	0	7
CCc1nnc(NS(=O)(=O)c2ccc(NC(=O)CN3C(=O)c4ccccc4C3=O)cc2)s1	2	7.4*	-5	0	1	14
CCN(CC)c1ccc(Nc2nc(Nc3ccc(N(CC)CC)cc3)nc(Sc3nc4ccccc4s3)n2)cc1	-6	2	8	0	x	x
O=S(=O)(NN=C1CCCCCC1)c1ccccc1	11	15*	3	0	-1	-6
COc1ccc(C(=O)Nc2ccc(-c3nc4ccccc4[nH]3)cc2)cc1OC	3	1	-6	0	x	x
Cc1cc(NC(=O)c2cc3ccccc3oc2=O)n(-c2nc3ccccc3[nH]2)n1	9	8.1*	-6	0	0	5
SMILES	TEAD-YAP inh	GPR151 activ	MITF primary	FBW7 act	GPR151 conf act	GPR119 counter
COc1cc(Nc2ccc(NC(=O)Nc3ccccc3)cc2)nc(C)n1	-6	7.9*	-9	0	0	7
O=C1c2ccncc2C(=O)N1c1ccc(F)cc1	-9	5.9*	-8	0	0	-9
COCCn1c(C)cc(/C=C2/C(=O)NC(=O)N(Cc3ccco3)C2=O)c1C	1	0	28	0	x	x
O=C(c1ccccc1)N1CCN(CC#CC2(O)CCCCC2)CC1	-2	10*	20	1	1	4
CC1=C(C#N)C(=O)NC(=O)/C1=C\c1ccc(-c2ccccc2)o1	1	-1	5	0	x	x
COCCCNc1c2c(nc3nnnn13)CCCC2	5	6.1*	5	0	0	-2
CC1Sc2cc(S(=O)(=O)CCC(=O)Nc3ccccc3F)ccc2NC1=O (stereo not given)	-3	5.3*	-1	0	0	-7
COc1ccccc1NS(=O)(=O)c1ccc2oc(=O)ccc2c1	10	0	5	0	x	x
Clc1ccc(OCCN2CCNCC2)c(Cl)c1	5	1	45	0	x	x
COC(=O)c1cc(NC(=O)Nc2ccc(Cl)c(Cl)c2)cc(C(=O)OC)c1	5	0	10	0	x	x
COc1ccc(NC(=O)Cn2nnc(-c3ccccc3NC(=O)c3ccccc3)n2)cc1	7	0	-1	0	x	x
Cc1ccc(N2C(=O)CC(N3CCN(c4cc(C)ccc4C)CC3)C2=O)cc1 (stereo not given)	2	1	-2	0	x	x
O=C(NC1CC2CCCC(C1)N2CC(=O)N1CCCc2ccccc21)C1CCCCC1 (stereo not given)	7	8.7*	15	0	0	6
COc1ccc(OC)c(NC(=O)CC(Cc2ccc(Cl)cc2)C(=O)O)c1 (stereo not given)	6	5.2*	8	0	0	-7
CC(=O)Nc1cc(O)cc(NC(C)=O)c1	-5	-1	9	0	x	x
Cc1ccc(C(=O)CCC(=O)OCC(=O)Nc2ccccc2C#N)cc1	13	-1	8	0	x	x
O=C(Cc1ccc(Br)cc1)Nc1ccc(-c2cn3c(n2)SCC3)cc1	-7	0	-3	0	x	x
Cc1ccccc1NC(=O)C(=O)NCC(c1ccc2c(c1)OCO2)N1CCN(C)CC1 (stereo not given)	-10	5.7*	1	0	0	-5
CCOc1ccc(/C=C2\Oc3c(ccc(O)c3CN3CCN(CCO)CC3)C2=O)cc1	-6	-1	-8	0	x	x
Cc1ccc(NC(=O)c2ccccc2NC(=O)c2ccc(S(=O)(=O)N3CCc4ccccc43)cc2)c(C(=O)c2ccccc2)c1	1	8.7*	-4	0	0	12
CC1=C(C#N)c2nc(N)c(C#N)c(C)c2/C1=C\c1cccs1	-7	5.4*	-2	0	1	-1
N/N=C(\Cc1ccc2ccccc2n1)c1ccccc1	-53	1	8	0	x	x
CC(C)(C)c1nnc(Nc2ccccc2Cl)[nH]c1=O	0	0	-1	0	x	x
O=C(NCCCCCCNC(=O)NNC(=O)c1cccnc1)NNC(=O)c1cccnc1	11	-1	-14	0	x	x
